# The entries come from a sample that favours hits as a whole.
# Shiga toxin inh – blocks Shiga toxin action in Vero cells. Vero cells, Shiga toxin protein synthesis inhibition reporter. inhibition, % at 38.7 µM. 290,000 compounds, 9.2% hits; in the data active means inhibition mostly above about 28%, no sharp cut-off; inactive means mostly below about 43%; further: 0% is about no effect
# AmpC inh no detg – inhibitors of E. coli AmpC beta-lactamase without detergent; 330,000 compounds, 0.52% hits; AmpC nitrocefin hydrolysis, absorbance 480 nm, 0.0001% Triton; Potency, µM (titrated, usually from 57.1 µM), for the others: at the top dose activity change, negative = inhibition, most hits filed as inhibitors; P00811; active means well fitted curve in the direction sought with a large enough effect; inconclusive means small, poorly fitted or top-dose-only effect, or another doubt; inactive means no such curve, though single readings can be large; an effect the other way counts as inactive or inconclusive;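 further: potency means the concentration at half of the fitted maximal effect; plate controls were no compound for no effect and no enzyme for full effect; nearly all actives have a fitted effect of over 20% in size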
# Target sequence (P00811 whole entry, looked up): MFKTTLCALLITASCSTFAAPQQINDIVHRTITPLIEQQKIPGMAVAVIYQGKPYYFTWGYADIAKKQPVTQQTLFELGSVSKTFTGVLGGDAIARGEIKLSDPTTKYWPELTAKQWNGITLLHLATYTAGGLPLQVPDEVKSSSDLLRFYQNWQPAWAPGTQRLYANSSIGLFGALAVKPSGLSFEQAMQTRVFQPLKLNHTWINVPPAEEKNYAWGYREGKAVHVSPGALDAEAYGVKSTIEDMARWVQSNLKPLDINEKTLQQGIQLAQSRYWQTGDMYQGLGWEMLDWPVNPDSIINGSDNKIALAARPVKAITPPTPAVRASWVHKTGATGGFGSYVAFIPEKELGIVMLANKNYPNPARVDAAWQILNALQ
#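 20 mM phosphate pH 7.0 + 0.01% (detergent screen) or 0.0001% Triton X-100; 5.3 nM AmpC reagent; cpd preinc 15 min RT; nitrocefin (800 uM stock) to start; A480 q20 s × 4 min; Activity was normalised to no-enzyme and no-compound control wells.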
# NS1 inh – blocks influenza NS1 protein function; Potency, µM (doses to about 46.1 µM), for the others: at the highest dose activity, positive = more growth; 270,000 compounds, 0.4% hits; further: potency means the concentration at half of the fitted maximal effect; actives are rising curves; nearly all actives have a fitted effect of over 50% in size
#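 OD600 was taken as the measure of yeast growth restored by compound in an NS1-expressing S. cerevisiae strain. Cells had been washed out of glucose medium and diluted 1:100 into galactose -URA medium, pH 6.0.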
# CHX counter-1 – counter-screen for Shiga toxin inhibitors: cycloheximide protein synthesis inhibition; 300,000 compounds, 12% hits; max response, %; cell reporter, cycloheximide protein synthesis inhibition counterscreen; in the data active means max response mostly above about 13%, no sharp cut-off; inactive means mostly below about 14%; further: read at 38.3 µM for the half of the compounds with a filed dose; 0% is about no effect
# AmpC inh detg – AmpC beta-lactamase inhibition with detergent present. AmpC hydrolysis of nitrocefin, absorbance 480 nm, 0.01% Triton. Potency, µM (titrated, usually from 114 µM), without a hit: top-dose activity change, negative = inhibition, usual class: inhibitors. 370,000 compounds, 0.041% hits. AID 485294; active means well fitted curve in the direction sought with a large enough effect; inconclusive means small, poorly fitted or top-dose-only effect, or another doubt; inactive means no such curve, though single readings can be large; an effect the other way counts as inactive or inconclusive;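 further: potency means the concentration at half of the fitted maximal effect; 0% = no-compound wells and -100% = no-enzyme wells; nearly all actives have a fitted effect of over 25% in size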
#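 AmpC (5.3 nM in the dispensed reagent) in 20 mM phosphate pH 7.0 with 0.01% (detergent screen) or 0.0001% Triton X-100 was preincubated with compounds for 15 min at room temperature. Nitrocefin was then added from an 800 uM solution, and hydrolysis was followed at 480 nm.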
# CHX counter-2 – protein synthesis counter-screen activity for Shiga toxin hits; 510 compounds, 3% hits; Cycloheximide counterscreen, protein synthesis reporter, Shiga toxin assay; Potency, µM (doses to about 38.3 µM), for the others: at the top dose activity (activation), usual class: activators; shares compounds with Shiga toxin inh; further: potency means the concentration at half of the fitted maximal effect; 0% is about no effect
# Numbers without * were called inactive; ? = inconclusive; · = no result shown. Unless noted, the call rests on the fitted dose curve.
SMILES,Shiga toxin inh,AmpC inh no detg,NS1 inh,CHX counter-1,AmpC inh detg,CHX counter-2
COc1ccc(NC(=O)NCc2ccncc2)cc1,-22,-15%,4%,-1,6%,·
O=C(Cn1ncc2c(=O)oc3ccccc3c21)N(Cc1ccco1)C1CCCCC1,48*,-16%,-46%,1,?,-2%
CS(=O)(=O)N1CCC(C(=O)Nc2cc(Cl)c(Cl)cc2Cl)CC1,-20,-10%,8%,5,?,·
COC(=O)C(O)(c1ccc(N(C)S(=O)(=O)c2ccccc2)cc1)C(F)(F)F (stereo unspecified),84*,-9%,-12%,13,?,?
O=C1C(Cl)=C(Nc2ccccc2)C(=O)c2ccccc21,69*,-12%,1%,9,-12%,?
CC1CCC/C=C/C2CC(O)CC2C(O)/C=C/C(=O)O1 (stereo unspecified),41*,13%,0%,5,-6%,-7%
CCOC(=O)C1(Cc2ccccc2C)CCCN(C(=O)c2ccnn2C)C1 (stereo unspecified),9,81%,-6%,9,-7%,·
O=C(CN1C(=O)CN=C(c2ccccc2)c2ccccc21)NCc1ccco1,44*,14%,-4%,7,3%,-2%
Cc1cc2n(n1)SC(Nc1cc(Cl)ccc1Cl)N2 (stereo unspecified),35*,-29%,1%,17,?,1%
COc1ccc(C(=O)NC(=S)NCCc2ccccc2)cc1,22,-36%,-2%,-1,2%,·
O=C1Cc2cc([N+](=O)[O-])ccc2N1c1c(Cl)cccc1Cl,64*,-36%,16%,-3,-1%,-5%
COc1cc(/C=C/C(=O)OCC(=O)N2CCC(C)CC2)ccc1OCC#N,·,12%,·,·,0%,·
C=C(C)Cn1c(SCC(=O)c2ccc(Br)cc2)nc2sc3c(c2c1=O)CCCC3,·,·,·,·,13%,·
COc1ccc(/C(C)=N/NC(=O)CNC(=O)c2ccco2)c(OC)c1,-7,-11%,10%,-4,-9%,·
O=C(Nc1ncn[nH]1)c1ccccc1Br,-9,-20%,5%,-3,?,·
O=C(Nc1ccc2ccccc2c1)N1CCN(c2ncccc2C(F)(F)F)CC1,-17,26%,-36%,1,4%,·
CCN1C(=O)/C(=C/c2ccc(OC)c(OC)c2)N=C1SCC(=O)NCc1ccco1,26*,1%,16%,1,?,3%
FC(F)(F)c1nc2ccccc2c2nc3ccccc3n12,2,-4%,-9%,-2,?,·
Cc1ccc2nc(-c3ccccc3)cc(C(=O)NCC3CCCO3)c2c1 (stereo unspecified),40*,22%,-12%,10,4%,1%
COc1ccc(N/C=C(\C#N)c2nc3ccccc3n2C)c(OC)c1,81*,3%,-6%,-2,?,?
Cc1cc(C)c2c(n1)SCC(=O)N2CC(=O)Nc1ccc(C)c(C)c1,16*,2%,21%,-1,-16%,0%
COc1ccc2cc(C(=O)NCc3ccccc3)[nH]c2c1,31*,-17%,0%,12,-7%,?
CCOc1ccc2nc(SCC(=O)NC3CCCCC3)[nH]c2c1,44*,-17%,-3%,-3,0%,-1%
CCOC(=O)C1(CCCc2ccccc2)CCN(C(=O)CCn2cncn2)CC1,39*,156%,-3%,8,-1%,3%
CCC(=O)Nc1ccc(C(=O)NNC(=O)c2ccccc2)cc1,32*,-4%,-2%,1,-7%,1%
SMILES,Shiga toxin inh,AmpC inh no detg,NS1 inh,CHX counter-1,AmpC inh detg,CHX counter-2
COc1ccc2[nH]c3c(c2c1)CCN1C(=O)C(CC(=O)NCCC2=CCCCC2)C[C@H](C(=O)N2CCOCC2)[C@@]31C (stereo partly specified),·,230%,·,·,·,·
Oc1ccccc1Nc1nc(NCc2ccco2)c2ccccc2n1,15,-46%,-39%,-1,-5%,·
COCCCn1c(SCC(=O)OC2CCCCC2)nnc1-c1cccs1,86*,2%,-10%,-1,?,-2%
CCC(=O)N1CCN(c2ccc(NC(=O)c3ccccc3)cc2)CC1,47*,-7%,-4%,10,-14%,?
COc1ccc(-n2cc(-c3ccccc3)c3c(NCCc4ccc(OC)c(OC)c4)ncnc32)cc1,·,·,·,·,-5%,·
CN(C)c1ccc(/C=C/C#N)cc1,31*,-7%,-4%,9,-7%,5%
CC(C)c1cccc(C(C)C)c1NC(=O)CN1C(=O)NC2(CCCC2)C1=O,-3,0%,-5%,-7,-10%,·
CCCCSCCCNC(=O)CCCN1C(=O)c2ccccc2Sc2ncccc21,32*,99%,-4%,2,-7%,5%
Cc1ccnc(NC(=O)c2cccc([N+](=O)[O-])c2C)c1,51,-33%,·,16,6%,·
Cc1nnc(N2C(=O)C(=O)/C(=C(/O)c3ccc4c(c3)OCCO4)C2c2ccc([N+](=O)[O-])cc2)s1 (stereo unspecified),44*,-45%,?,8,1%,-1%
COc1ccccc1NC(=O)CSc1nnc(-c2ccco2)n1Cc1ccco1,63*,0%,-4%,-4,-16%,3%
CCC(=O)N1CCc2cc(S(=O)(=O)NC(C(=O)N3CCN(c4ccc(F)cc4)CC3)C(C)C)ccc21 (stereo unspecified),17*,74%,-1%,-3,-6%,-3%
Cc1ccccc1OCCCN1C(=O)C(=O)c2cccc(C)c21,28*,?,-119%,6,?,-1%
COc1ccc(Cl)cc1N=C1NC(=O)CC(C(=O)Nc2ccccc2C(F)(F)F)S1 (stereo unspecified),·,·,·,·,-2%,·
CN1CCN(C(=O)c2ccc(-n3cccc3)cc2)CC1,32*,119%,0%,8,-4%,3%
CNC(=S)N(CCN(C)C)Cc1cc2cc3c(cc2[nH]c1=O)OCO3,-18,-29%,-6%,-2,5%,·
Nc1nc(-c2cccc(F)c2)cs1,17,-20%,6%,-2,1%,·
O=C(N/C(=C/c1ccc(Cl)cc1)c1nc2ccccc2[nH]1)c1ccco1,-18,-15%,1%,-1,1%,·
CC(=O)/C(C#N)=C1\NC(=O)C(Cc2ccccc2)S1 (stereo unspecified),16,-30%,-56%,14,3%,·
O=C(CCS(=O)(=O)c1cccs1)Nc1ccc(C(=O)NCc2cccs2)cc1,29*,-47%,-14%,7,-6%,-2%
CC1(C)Cc2c(cnn2-c2ccc(F)cc2)C(NC(=O)CCN2CCCCC2=O)C1 (stereo unspecified),29,82%,12%,9,-6%,·
Cc1ccc(NCCC(=O)c2ccc(Br)cc2)cc1,-25,-21%,-3%,6,-1%,·
Cc1ccsc1C(=O)NC(C)c1ccccc1 (stereo unspecified),-7,-9%,-5%,1,-6%,·
O=C(Nc1ccc2oc(-c3ccccc3)nc2c1)c1ccc2c(c1)OCCO2,43*,-32%,-52%,15,?,?
Cc1ccc(OCc2cc(C(=O)N3CCC(Oc4cccnc4)CC3)no2)cc1C,25,130%,-17%,20,?,·
CC(C)CNS(=O)(=O)c1ccc(OCC(=O)NCC2CCCO2)c(Cl)c1 (stereo unspecified),-9,8%,5%,0,2%,·

# Compound activity (PubChem)
